Values without a mark were called inactive. Inconclusive results are not listed. Entries that show only a call come without a potency. Calls of active or inactive are those of the source. Unless noted, the call rests on the fitted dose curve; in most records, active means well fitted curve in the direction sought with a large enough effect in the repeat runs; inconclusive means weak or mixed curves; inactive means no such curve, though single readings can be large; an effect the other way counts as inactive or inconclusive.
Experiments:
[1] = A CellTox Green Cytotoxicity Assay to monitor cytotoxicity in HepG2 cells - 8 hour (AID 1224890); further: nearly all actives have a fitted effect of over 45% in size
In short: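 HepG2 cells, 600/well, preincubated 5 h with CellTox Green dye, then exposed to Tox21 compounds in DMSO at 37 C for up to 40 h. Dead-cell DNA fluorescence read at the indicated time point.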

[2] = qHTS assay to identify small molecule antagonists of the estrogen receptor alpha (ER-alpha) signaling pathway using the BG1 cell line in the presence of 0.1 nM 17-beta-estradiol - cell viability counter screen (AID 1259241); further: nearly all actives have a fitted effect of over 40% in size
In short: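 VM7Luc4E2, 4,000 cells/well, phenol red-free medium + 10% charcoal-stripped FBS; 24 hr plating; cpd + 0.1 nM E2 final, 22 hr 37C/5% CO2; CellTiter-Fluor 30 min, fluorescence.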

[3] = qHTS assay to identify small molecule phospholipidosis (PLD) inducers (AID 1259344; active means well fitted curve in the direction sought with a large enough effect; an effect the other way counts as inactive or inconclusive; further: potency means the concentration at half of the fitted maximal effect)
In short: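 Phospholipidosis is scored by imaging LipidTOX-stained pits in HepG2 cells exposed to compound for 24 h at 37 C; pit counts and integrated intensities per well and per cell serve as outputs.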

[4] = qHTS assay to identify small molecule HDAC inhibitors - cell viability counter screen (AID 1259365); further: series mostly up to about 92 µM; nearly all actives have a fitted effect of over 50% in size
In short: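 Luminescence from CellTiter-Glo, developed 30min at room temperature, reports viability of wild-type HCT-116 cells treated 2hr with compounds at 37 C and 5% CO2 after overnight plating.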

[5] = qHTS assay to identify small molecule agonists of the sonic hedgehog signaling (Shh) pathway (AID 1259368; calls by dose curve;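 further: NIH/3T3-derived 3T3Gli1-Luc cells carrying a stable Gli1-driven firefly luciferase reporter; series mostly up to about 92 µM; nearly all actives have a fitted effect of over 15% in size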)
In short: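 NIH/3T3-derived 3T3Gli1-Luc cells with stably integrated Gli1-driven firefly luciferase, 2,000 cells/well, compounds added after 4 hr. Incubated 24 hr at 37C, 5% CO2; luminescence read after 30 min with luciferase reagent at room temperature.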

[6] = qHTS assay to identify small molecule antagonists of the sonic hedgehog signaling (Shh) pathway (AID 1259369; calls by dose curve; further: nearly all actives have a fitted effect of over 45% in size; further: potency means the concentration at half of the fitted maximal effect)
In short: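 NIH/3T3-derived Gli1-Luc reporter cells plated 4 h, dosed with compound, then stimulated with conditioned medium for 24 h at 37 C. Firefly luciferase luminescence read after 30 min with detection reagent at room temperature.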

[7] = molecular target: Estrogen receptor beta (Homo sapiens) (UniProt Q92731); test: qHTS assay to identify small molecule agonists of the estrogen receptor beta (ER-beta) signaling pathway (AID 1259377; active means well fitted activation curve with a large enough effect in the signal ratio in the repeat runs, not every such curve was filed as active; the % refers to the signal ratio)
In short: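 HEK293T ER-beta-UAS-bla; 2% charcoal-stripped FBS; cells pre-incubated 6 hr, compound 16 hr, 37C/5% CO2; LiveBLAzer B/G FRET substrate 2 h RT; fluorescence intensity read.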

[8] = molecular target: Estrogen receptor beta (Homo sapiens) (UniProt Q92731); test: qHTS assay to identify small molecule antagonists of the estrogen receptor beta (ER-beta) signaling pathway (AID 1259378; active means well fitted inhibition curve with a large enough effect in the signal ratio in the repeat runs, not every such curve was filed as active; the % refers to the signal ratio; further: potency means the concentration at half of the fitted maximal effect)
In short: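 Antagonist mode: compounds added to beta-lactamase reporter HEK293T ER-beta-UAS cells stimulated with E2 (1nM final), 16 hr at 37C. LiveBLAzer B/G FRET substrate, 2 hours room temperature, fluorescence read-out.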

[9] = qHTS assay to identify small molecule antagonists of the estrogen receptor beta (ER-beta) signaling pathway - cell viability counter screen (AID 1259382);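 further: HEK293T cells carrying ER-beta-UAS-bla reporter stimulated with estradiol; series mostly up to about 92 µM; nearly all actives have a fitted effect of over 55% in size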
In short: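 ER-beta-UAS-bla HEK293T cells in 2% charcoal-stripped FBS medium, treated with compound plus 1 nM 17-beta-estradiol for 16 h at 37C. Viability read by CellTiter-Glo luminescence after 30 min at room temperature in the same wells.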

[10] = qHTS assay to identify small molecule agonists or antagonists of the thyroid stimulating hormone receptor (TSHR) signaling pathway - wild type cell line counter screen (AID 1259384; calls by dose curve)
In short: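 Counter screen in untransfected Hek293: compounds (15-point titration, triplicate) plus phosphodiesterase inhibitor Ro20-1724 added after 18 h plating; 30 min RT. Intracellular cAMP via competitive d2/cryptate immunoassay, 1 h incubation.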

[11] = qHTS assay to identify small molecule antagonists of the androgen receptor (AR) signaling pathway using the MDA cell line in the presence of 0.5 nM R1881 - cell viability counter screen (AID 1259242); further: nearly all actives have a fitted effect of over 45% in size
In short: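 MDA-kb2 cells (MMTV-luciferase, AR/GR responsive) were treated with compounds plus 0.5 nM R1881 (final) for 16 hr at 37C, 0% CO2. Viability was then read in the same wells as live-cell protease fluorescence (CellTiter-Fluor, 30 min).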

[12] = molecular target: Androgen receptor (Homo sapiens) (UniProt P10275); test: qHTS assay to identify small molecule antagonists of the androgen receptor (AR) signaling pathway using the MDA cell line in the presence of 0.5 nM R1881 (AID 1259243); further: nearly all actives have a fitted effect of over 50% in size
In short: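 MDA-kb2 cells (MMTV-luciferase, responsive to AR and GR) at 3,000/well, rested 5 h at 37C, 0% CO2, then given compounds plus 0.5 nM R1881 (final) for 16 hr. Luciferase read with ONE-Glo after 30 min at room temperature.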

[13] = molecular target: Estrogen receptor (Homo sapiens) (UniProt P03372); test: qHTS assay to identify small molecule antagonists of the estrogen receptor alpha (ER-alpha) signaling pathway using the BG1 cell line in the presence of 0.1 nM 17-beta-estradiol (AID 1259244); further: nearly all actives have a fitted effect of over 50% in size
In short: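 VM7Luc4E2 cells (endogenous full-length ER-alpha, 4×ERE-luciferase), kept 5 days in phenol red-free, charcoal-stripped FBS medium; 4,000 cells/well. Compounds added with 0.1 nM (final) 17beta-estradiol, 22 hr at 37C; luminescence read with ONE-Glo after 30 min.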

[14] = qHTS assay to identify small molecule HDAC inhibitors (AID 1259364); further: top concentration of the series differs between compounds; nearly all actives have a fitted effect of over 45% in size
In short: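 Wild-type HCT-116 cells, plated overnight at 37 C, exposed to compounds 2 hr at 37 C; luminogenic HDAC-Glo substrate then added 30 min at room temperature. Luminescence reports relative endogenous class I/II HDAC activity.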

[15] = qHTS assay to identify small molecule agonists of the sonic hedgehog signaling (Shh) pathway - cell viability counter screen (AID 1259366); further: nearly all actives have a fitted effect of over 50% in size
In short: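 Cytotoxicity counter screen run in the same wells as the Shh reporter assay. NIH/3T3 cells carrying a Gli1 response element–driven luciferase were treated with DMSO-dissolved compounds for 24hr, and live-cell protease activity was measured with CellTiter-Fluor.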

[16] = qHTS assay to identify small molecule antagonists of the sonic hedgehog signaling (Shh) pathway - cell viability counter screen (AID 1259367); further: nearly all actives have a fitted effect of over 55% in size
In short: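 Cells: 3T3 Gli1-Luc, 2,000/well, 4 hr pre-incubation. Compounds in DMSO, then conditioned medium. Incubation 24 hr, 37C, 5% CO2. CellTiter-Fluor at 23 hr, 1 hr, fluorescence.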

[17] = qHTS assay to identify small molecule agonists of the androgen receptor (AR) signaling pathway in the presence of an antagonist - cell viability counter screen (AID 1259379);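 further: MDA-kb2 human breast cancer cells carrying an MMTV luciferase reporter; series mostly up to about 92 µM; nearly all actives have a fitted effect of over 25% in size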
In short: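 MDA-kb2 cells (MMTV-luciferase, AR/GR), 3,000/well, 5 h attachment, then 3.0 µM nilutamide (final) and compounds at 15 concentrations. Viability by CellTiter-Fluor fluorescence after 16 h at 37 °C, 0% CO2, in the reporter wells.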

[18] = qHTS assay to identify small molecule agonists of the estrogen receptor beta (ER-beta) signaling pathway - cell viability counter screen (AID 1259380); further: nearly all actives have a fitted effect of over 30% in size; further: potency means the concentration at half of the fitted maximal effect
In short: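 ER-beta-UAS-bla HEK293T cells in medium with 2% charcoal-stripped FBS, pre-incubated 6 hr, then treated 16 hr at 37C. Cytotoxicity read in the same wells by CellTiter-Glo luminescence after 30 min at room temperature.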

[19] = molecular target: Androgen receptor (Homo sapiens) (UniProt P10275); test: qHTS assay to identify small molecule agonists of the androgen receptor (AR) signaling pathway in the presence of an antagonist (AID 1259381; calls by dose curve; further: nearly all actives have a fitted effect of over 15% in size)
In short: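 MDA-kb2 cells carrying MMTV-luciferase (AR/GR responsive), 3,000 cells/well, co-treated with 3.0 uM nilutamide final. Compounds at 15 concentrations, 16 hr at 37C without CO2. Luciferase luminescence read after 30 min with ONE-Glo.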

[20] = molecular target: Estrogen receptor (Homo sapiens) (UniProt P03372); test: qHTS assay to identify small molecule agonists of the estrogen receptor alpha (ER-alpha) signaling pathway in the presence of an antagonist (AID 1259383; calls by dose curve; further: top concentration of the series differs between compounds; nearly all actives have a fitted effect of over 15% in size)
In short: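 VM7Luc4E2 cells express endogenous full-length ER-alpha with an ERE-luciferase reporter and were hormone-deprived for 5 days. Compounds at 15 concentrations were added with 10.0nM ICI-182,780 for 22hr at 37C. Luminescence was read with ONE-Glo.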

Sequence of Estrogen receptor beta (Homo sapiens) (Q92731 whole entry, looked up): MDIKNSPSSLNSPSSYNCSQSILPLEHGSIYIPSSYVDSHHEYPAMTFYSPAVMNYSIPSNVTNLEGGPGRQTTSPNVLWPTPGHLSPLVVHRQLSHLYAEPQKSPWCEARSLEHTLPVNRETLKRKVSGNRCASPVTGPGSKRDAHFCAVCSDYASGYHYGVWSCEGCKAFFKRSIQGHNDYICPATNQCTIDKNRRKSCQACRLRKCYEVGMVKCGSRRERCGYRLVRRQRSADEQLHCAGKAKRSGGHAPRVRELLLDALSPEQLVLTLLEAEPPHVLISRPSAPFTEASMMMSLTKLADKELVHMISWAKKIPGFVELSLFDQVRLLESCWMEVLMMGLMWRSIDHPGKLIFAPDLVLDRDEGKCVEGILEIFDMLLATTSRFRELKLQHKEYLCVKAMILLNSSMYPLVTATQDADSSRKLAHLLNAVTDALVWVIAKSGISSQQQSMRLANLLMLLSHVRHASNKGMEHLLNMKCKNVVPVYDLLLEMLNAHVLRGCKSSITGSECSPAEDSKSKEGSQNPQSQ
Sequence of Estrogen receptor (Homo sapiens) (P03372 whole entry, looked up): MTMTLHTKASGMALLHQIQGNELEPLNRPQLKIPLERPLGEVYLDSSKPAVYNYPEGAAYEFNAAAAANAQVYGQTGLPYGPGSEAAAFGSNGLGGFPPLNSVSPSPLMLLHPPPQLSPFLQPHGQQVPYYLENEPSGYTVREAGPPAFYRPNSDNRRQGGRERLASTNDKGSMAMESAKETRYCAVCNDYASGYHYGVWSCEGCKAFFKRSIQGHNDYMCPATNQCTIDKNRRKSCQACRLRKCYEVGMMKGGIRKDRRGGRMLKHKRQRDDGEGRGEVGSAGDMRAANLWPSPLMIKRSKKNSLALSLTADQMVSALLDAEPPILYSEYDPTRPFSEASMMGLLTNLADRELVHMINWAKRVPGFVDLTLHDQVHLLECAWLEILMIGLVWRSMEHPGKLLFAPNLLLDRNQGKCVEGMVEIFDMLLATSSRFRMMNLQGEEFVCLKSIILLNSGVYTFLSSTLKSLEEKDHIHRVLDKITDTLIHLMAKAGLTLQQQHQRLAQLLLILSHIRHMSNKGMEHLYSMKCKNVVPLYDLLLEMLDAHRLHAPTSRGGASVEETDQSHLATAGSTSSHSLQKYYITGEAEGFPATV
Sequence of Androgen receptor (Homo sapiens) (P10275 whole entry, looked up): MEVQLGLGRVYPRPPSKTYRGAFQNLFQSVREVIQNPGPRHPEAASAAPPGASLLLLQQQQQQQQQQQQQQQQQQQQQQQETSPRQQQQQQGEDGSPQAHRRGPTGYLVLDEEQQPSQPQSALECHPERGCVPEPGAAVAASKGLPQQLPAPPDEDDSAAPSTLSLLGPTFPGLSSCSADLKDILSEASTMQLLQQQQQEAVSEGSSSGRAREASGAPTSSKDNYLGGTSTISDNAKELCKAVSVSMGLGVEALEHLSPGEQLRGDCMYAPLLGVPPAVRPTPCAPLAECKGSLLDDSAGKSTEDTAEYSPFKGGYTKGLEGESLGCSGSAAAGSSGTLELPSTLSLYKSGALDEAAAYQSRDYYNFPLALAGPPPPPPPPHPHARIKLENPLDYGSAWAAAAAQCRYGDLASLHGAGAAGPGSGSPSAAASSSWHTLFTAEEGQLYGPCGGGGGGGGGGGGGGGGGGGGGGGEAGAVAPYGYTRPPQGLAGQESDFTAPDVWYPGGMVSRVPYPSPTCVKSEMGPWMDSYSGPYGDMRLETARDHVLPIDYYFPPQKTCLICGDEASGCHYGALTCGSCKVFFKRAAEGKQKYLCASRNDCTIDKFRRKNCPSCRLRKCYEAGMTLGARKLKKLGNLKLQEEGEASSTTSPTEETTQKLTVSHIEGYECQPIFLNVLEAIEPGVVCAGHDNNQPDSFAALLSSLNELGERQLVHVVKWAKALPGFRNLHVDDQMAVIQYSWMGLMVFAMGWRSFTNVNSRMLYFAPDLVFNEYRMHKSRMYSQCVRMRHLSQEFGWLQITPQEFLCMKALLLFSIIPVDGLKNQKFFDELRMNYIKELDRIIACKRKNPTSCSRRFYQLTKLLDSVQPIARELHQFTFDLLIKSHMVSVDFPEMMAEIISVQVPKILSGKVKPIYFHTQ

| Compound | Potency [1] | outcome [2] | Potency [3] | outcome [4] | Potency [5] | Potency [6] | outcome [7] | Potency [8] | Potency [9] | outcome [10] | outcome [11] | Potency [12] | outcome [13] | Potency [14] | Potency [15] | outcome [16] | Potency [17] | Potency [18] | Potency [19] | Potency [20] |
| --- | --- | --- | --- | --- | --- | --- | --- | --- | --- | --- | --- | --- | --- | --- | --- | --- | --- | --- | --- | --- |
| c1cc(CN2CCCCC2)cc(OCCCNc2nc3ccccc3s2)c1 | inactive | inactive | inactive | inactive | inactive | 4.73 µM (active) | inactive | 23.7 µM (active) | inactive | inactive |  |  |  |  |  |  |  |  |  |  |
| CC(C)CCCC(C)NCCC(C)C (configuration not stated) | inactive |  |  | inactive | inactive | inactive |  | inactive | inactive |  | inactive | inactive | inactive | inactive | inactive | inactive | inactive | inactive | inactive | inactive |
| C=C(C)C(=O)NCCCN(C)C | inactive | inactive |  | inactive | inactive | inactive | inactive | inactive | inactive |  | inactive |  |  | inactive | inactive | inactive | inactive | inactive |  |  |
| CSc1ccc(C=O)cc1 | inactive | inactive |  | inactive | inactive |  | inactive |  | inactive | inactive | inactive |  |  |  | inactive | inactive | inactive | inactive |  |  |
| CCN1CCN(c2cc3c(cc2F)c(=O)c(C(=O)O)cn3C2CC2)CC1 | inactive |  | inactive | inactive | inactive | inactive | inactive | inactive | inactive |  | inactive | inactive |  |  | inactive | inactive | inactive | inactive | inactive |  |
| COC(=O)c1ccc(C(=O)OC)c(C(=O)OC)c1 | inactive | inactive |  | inactive | inactive | inactive | inactive | inactive | inactive | inactive | inactive |  |  | inactive |  | inactive | inactive | inactive |  |  |
| CC(C)N1C(=O)c2ccccc2C1=O | inactive | inactive |  | inactive | inactive | inactive |  |  | inactive | inactive | inactive |  |  | inactive | inactive | inactive | inactive | inactive |  |  |
| CCCCCCCCCCCCI | inactive | inactive |  | inactive | inactive |  |  |  | inactive |  | inactive |  |  | inactive | inactive | inactive | inactive |  |  |  |
| Cn1cnc2c(=O)[nH]c(N)nc21 | inactive | inactive |  | inactive | inactive | inactive | inactive | inactive | inactive | inactive | inactive |  |  | inactive | inactive | inactive | inactive | inactive |  |  |
| C=CC(=O)N1CCOCC1 | inactive | inactive |  | inactive | inactive |  |  |  | inactive | inactive | inactive |  |  | inactive |  | inactive | inactive | inactive |  |  |
| O=c1[nH]c2ccccc2c(=O)n1CCCl | inactive |  |  | inactive | inactive | inactive | inactive |  | inactive | inactive | inactive | inactive |  | inactive | inactive | inactive | inactive | inactive | inactive |  |
| C#CC(C)(O)CC(C)C (configuration not stated) | inactive | inactive |  | inactive | inactive | inactive | inactive | inactive | inactive | inactive | inactive |  |  | inactive | inactive | inactive | inactive | inactive |  |  |
| OCCCCCCO | inactive | inactive |  | inactive | inactive | inactive |  |  |  |  | inactive |  |  | inactive | inactive | inactive | inactive | 55.1 µM (active) |  |  |
| OC[C@H]1O[C@@H]2O[C@H]3[C@H](O)[C@@H](O)[C@@H](O[C@H]4[C@H](O)[C@@H](O)[C@@H](O[C@H]5[C@H](O)[C@@H](O)[C@@H](O[C@H]6[C@H](O)[C@@H](O)[C@@H](O[C@H]7[C@H](O)[C@@H](O)[C@@H](O[C@H]8[C@H](O)[C@@H](O)[C@@H](O[C@H]9[C@H](O)[C@@H](O)[C@@H](O[C@H]1[C@H](O)[C@H]2O)O[C@@H]9CO)O[C@@H]8CO)O[C@@H]7CO)O[C@@H]6CO)O[C@@H]5CO)O[C@@H]4CO)O[C@@H]3CO | inactive | inactive |  | inactive | inactive | inactive | inactive | inactive | inactive |  | inactive |  |  | inactive | inactive | inactive | inactive | inactive |  |  |
| Cc1c(C)n(CCN(C)C)c2ccc(C(=O)OCCN(C)C)cc12 | inactive |  | 11.2 µM (active) | inactive | inactive | inactive | inactive | inactive | inactive |  | inactive |  | inactive | inactive | inactive | inactive | inactive |  |  | inactive |
| OCC(O)[C@@H](O)[C@H](O)[C@H](O)CO[C@H]1O[C@H](CO)[C@@H](O)[C@H](O)[C@H]1O (some centres not stated) | inactive | inactive |  | inactive | inactive |  | inactive | inactive | inactive | inactive | inactive |  |  | inactive | inactive | inactive | inactive | inactive |  |  |
| CC(C=O)Cc1ccc(C(C)C)cc1 (configuration not stated) | inactive | inactive |  | inactive | inactive | inactive | inactive | inactive | inactive | inactive | inactive |  |  | inactive | inactive | inactive | inactive | inactive |  |  |
| Cc1ccc(N)cc1[N+](=O)[O-] | inactive | inactive |  | inactive | inactive |  |  |  | inactive | inactive | inactive |  |  | inactive | inactive | inactive | inactive | inactive | inactive |  |
